Hits are enriched below; roughly 4.2% of the tested compounds scored in any of these assays.
Wnt bcat act: activators of Wnt/beta-catenin signaling; actives 1.2% (n = 300,000); Wnt/beta-catenin reporter cell assay, activator, plate reader; activation, % at 9.35 µM; in the data active means activation above about 30%, passing the limit was not always enough;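 further: 0% = neutral control wells and 100% = positive control wells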
esBAF inh: blocks esBAF chromatin remodeling in mouse ES cells; Bmi1-luciferase knock-in reporter, 24 h; 100% = twice the neutral-well signal; reporter increase, % at 12.5 µM; actives 2% (n = 350,000); AID 602393; in the data active means activation above about 40%;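 further: 0% = median of the plate's neutral control wells and 100% = double that signal; a rise in the Bmi1 reporter signal indicates esBAF inhibition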
FXN GAA850 act: frataxin GAA850 promoter activation; HEK293 lucGAA850 FXN promoter luciferase reporter, 24 h; percent of 10 µM SAHA response; activation, % at 6 µM; actives 0.56% (n = 360,000); AID 540364;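 active means activation above the average of all compounds screened plus 3 SD, cutoff fixed separately per campaign, cut at about 7.5% in these data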;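 further: 0% = DMSO wells and 100% = 10 µM SAHA wells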
MITF TRPM1 HTS: MITF TRPM1 promoter activation in melanoma cells | activation, % at 12.5 µM | SK-MEL-5 TRPM1-promoter luciferase, 24 h; % of positive control, neutral wells = 0 | actives 0.75% (n = 300,000);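 active means mean activation of at least 80% with every replicate also reaching 80%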;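 further: 0% = neutral control wells and 100% = parthenolide positive control wells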
AHR act: activates the human aryl hydrocarbon receptor; activation, % at 5 µM; actives 2.5% (n = 320,000); AHR-responsive luciferase reporter cells, luminescence; in the data active means activation above about 47%;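 further: 0% = vehicle wells and 100% = reference agonist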
Target sequence (P35869 whole entry, looked up): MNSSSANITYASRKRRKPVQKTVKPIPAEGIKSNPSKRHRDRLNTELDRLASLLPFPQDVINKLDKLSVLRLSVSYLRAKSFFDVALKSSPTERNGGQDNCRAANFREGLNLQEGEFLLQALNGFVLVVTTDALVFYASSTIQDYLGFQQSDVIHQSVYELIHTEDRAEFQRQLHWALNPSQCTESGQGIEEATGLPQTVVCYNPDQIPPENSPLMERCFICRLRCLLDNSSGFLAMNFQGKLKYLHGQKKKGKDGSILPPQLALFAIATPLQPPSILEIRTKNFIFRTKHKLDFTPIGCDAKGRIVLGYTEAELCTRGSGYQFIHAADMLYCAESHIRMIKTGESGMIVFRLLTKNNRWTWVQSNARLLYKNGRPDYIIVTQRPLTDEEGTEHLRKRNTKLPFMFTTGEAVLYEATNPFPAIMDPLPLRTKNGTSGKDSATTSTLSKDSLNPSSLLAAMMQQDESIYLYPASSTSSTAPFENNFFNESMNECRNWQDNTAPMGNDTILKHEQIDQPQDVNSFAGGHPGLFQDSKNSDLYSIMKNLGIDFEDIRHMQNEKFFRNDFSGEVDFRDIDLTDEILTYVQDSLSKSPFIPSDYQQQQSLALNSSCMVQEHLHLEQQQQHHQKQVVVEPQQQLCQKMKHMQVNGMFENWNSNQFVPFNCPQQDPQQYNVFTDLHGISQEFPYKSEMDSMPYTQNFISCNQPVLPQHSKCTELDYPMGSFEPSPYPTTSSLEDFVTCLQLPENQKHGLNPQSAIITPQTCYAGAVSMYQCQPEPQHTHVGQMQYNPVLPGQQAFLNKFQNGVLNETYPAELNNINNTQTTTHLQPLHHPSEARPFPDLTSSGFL
* marks the source's active call; other numbers are inactive results; ? = inconclusive; . = no result given.

SMILES	Wnt bcat act	esBAF inh	FXN GAA850 act	MITF TRPM1 HTS	AHR act
COC(=O)c1ccc(COc2cc(C)ccc2C)o1	7	70*	5	82*	0
Nc1cc(Cl)nc(N/N=C/c2c(O)ccc3ccccc23)n1	0	.	4	12	55*
COc1ccc(-c2nc(N)nc(N)n2)c(O)c1	29	48*	0	42	9
COc1ccc(S(=O)(=O)N(C)C[C@@H]2OCCCC[C@@H](C)Oc3ccc(NS(=O)(=O)c4cccs4)cc3C(=O)N([C@@H](C)CO)C[C@@H]2C)cc1	.	1	.	.	.
Nc1ncccc1OCc1ccc(Cl)c(Cl)c1	47*	.	3	.	-2
CCOc1ccccc1NC(=O)c1csc(C)c1C	2	3	1	8	71*
CO[C@H]1CN(C)C(=O)c2cc(NC(=O)c3cccc(Oc4ccccc4)c3)ccc2OC[C@H](C)NC[C@H]1C	.	-7	.	.	.
CCOC(=O)c1[nH]c(C)c(C(=O)NCCC2=CCCCC2)c1C	.	?	0	62	13
CCCN1C(=O)c2ccc(C(=O)Nc3nccs3)cc2C1=O	3	43*	2	.	13
NNC(=O)c1cc2ccccc2[nH]1	0	.	-4	-4	47
NS(=O)(=O)c1ccc(CNC(=O)c2ccc(S(=O)(=O)C(F)F)cc2)cc1	36*	-5	0	4	0
Cc1c(Cl)cccc1NC(=S)N/N=C/c1ccccc1Cl	.	.	.	.	30
CCNC(=O)[C@H]1[C@H](CO)[C@H]2Cn3c(ccc(-c4ccccc4)c3=O)[C@H]2N1CC1CC1	.	5	.	.	.
O=C(Cc1ccc(O)cc1)NC1CCCCCC1	16	36	2	90*	6
C[C@H]1CN([C@@H](C)CO)C(=O)c2cccc(N(C)C)c2O[C@@H]1CN(C)Cc1ccc(-c2ccccc2)cc1	.	1	.	.	.
O=C(NCCc1c[nH]c2ccccc12)c1cnc2sccn2c1=O	8	76*	3	37	30
COc1ccc2nc(NC(=O)Nc3cccc4ccccc34)sc2c1	7	.	3	79	64*
O=C(Cc1ccccn1)NCC[C@H]1CC[C@@H](NS(=O)(=O)c2ccc(F)cc2)[C@@H](CO)O1	.	3	.	.	.
CCSc1nncn1/N=C/c1ccc(OC)c(OC)c1	1	18	3	.	48*
C[C@@H]1CN([C@H](C)CO)C(=O)c2cc(NC(=O)Cn3cnnn3)ccc2O[C@H]1CN(C)C(=O)Nc1cccc2ccccc12	.	-3	.	.	.
COCC(=O)Nc1ccc2c(c1)C(=O)N(C)C[C@H](OC)[C@@H](C)CN(C(=O)c1ccccc1F)[C@@H](C)CO2	.	-5	.	.	.
O=C(CSCC(=O)N1CCOCC1)Nc1nc(-c2ccc3c(c2)OCO3)cs1	17	54*	2	.	50*
COc1cc(-c2noc(-c3ccccc3C(=O)NCc3ccco3)n2)cc(OC)c1OC	0	-7	-4	-8	3
CC(C)c1ccccc1NC(=O)Nc1nc(C(N)Cc2ccc(C(F)(F)F)cc2)cs1 (stereo not drawn)	-9	1	-2	.	.
COC(=O)/C(=C/Nc1cccc2ccccc12)[N+](=O)[O-]	8	.	1	3	62*
SMILES	Wnt bcat act	esBAF inh	FXN GAA850 act	MITF TRPM1 HTS	AHR act
COc1cccc(C(=O)Nc2ccc3c(c2)C(=O)N(C)C[C@@H](OC)[C@@H](C)CN(CCc2ccccc2)[C@@H](C)CO3)c1	.	7	.	.	.
CCCNC(=O)C[C@H]1CC[C@H]2[C@H](COc3ccc(NC(=O)c4cscn4)cc3C(=O)N2C)O1	.	-2	.	.	.
CCN(CC)C(=O)c1ccc2c(c1[N+](=O)[O-])C(=O)c1ccccc1C2=O	.	.	.	.	78*
Cc1ccc(NC(=O)c2cc(N(C)C)ccc2[P+](=O)O)cc1	13	45*	2	55	2
C/C(=N\NC(=S)Nc1cccc(C)c1)c1cc2ccccc2o1	2	.	3	-9	49*
Fc1cccc(/C=N/Nc2nccnc2Cl)c1	14	-7	4	65	24
Cn1nc(-c2ccc(Cl)cc2)c2cc(C(=O)NCCCN3CCOCC3)sc21	-5	-19	2	11	55*
CCCC(=O)Nc1ccc2c(c1)OC[C@@H](C)N(C(=O)CC)C[C@@H](C)[C@H](OC)CN(C)C2=O	.	1	.	.	.
CCc1ccc(C(=O)NC(=S)Nc2ccc3c(c2)OCCO3)cc1	.	.	5	12	2
COc1ccc(S(=O)(=O)Nc2c(C(=O)O)[nH]c3ccccc23)cc1OC	6	.	0	-7	55*
